Measurements reported in PubChem BioAssay (EPA / NIEHS).
Records with an inconclusive call do not appear. Active and inactive are the calls of the source. How the source made its calls: active means hit-call score of the fitted dose curve at least 0.9, where 1 is the maximum; inconclusive means response in the unintended direction; inactive means score below 0.9.

Each compound was assayed against human Thyroid Receptor alpha (THRa1), THRA (gene 7067) (UniProt P10827) (assay: ATG_THRa1_TRANS: Attagene TRANS-FACTORIAL HepG2 Assay for human Thyroid Receptor alpha (THRa1) (AID 2283014)).
human Thyroid Receptor alpha (THRa1), THRA (gene 7067), sequence (P10827 whole entry, looked up, the tested form may be a part): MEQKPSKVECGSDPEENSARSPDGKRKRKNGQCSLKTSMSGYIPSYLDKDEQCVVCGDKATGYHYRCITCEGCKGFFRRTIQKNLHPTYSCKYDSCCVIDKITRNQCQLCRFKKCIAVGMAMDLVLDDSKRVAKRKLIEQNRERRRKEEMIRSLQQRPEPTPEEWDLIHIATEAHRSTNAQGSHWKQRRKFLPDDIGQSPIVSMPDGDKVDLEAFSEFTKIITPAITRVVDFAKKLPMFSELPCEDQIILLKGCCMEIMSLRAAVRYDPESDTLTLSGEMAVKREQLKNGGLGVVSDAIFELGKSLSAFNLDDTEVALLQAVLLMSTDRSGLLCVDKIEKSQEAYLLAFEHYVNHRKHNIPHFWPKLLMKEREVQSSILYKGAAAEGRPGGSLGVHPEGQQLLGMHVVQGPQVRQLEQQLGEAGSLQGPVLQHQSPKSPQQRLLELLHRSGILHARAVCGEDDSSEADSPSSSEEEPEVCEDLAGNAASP
How it was run: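 Measured here is mRNA from a GAL4-UAS reporter in transfected HepG2 cells carrying a Gal4-fused receptor, 24 h post-dose. DMSO served as negative control and baseline.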

outcome, inactive:
COC(=O)C=C(C)CCC=C(C)C, C[N+](C)(C)CCCCCC[N+](C)(C)C, C[C@H]1O[C@@H](O[C@H]2[C@@H](O)C[C@H](O[C@H]3[C@@H](O)C[C@H](O[C@H]4CC[C@@]5(C)[C@H](CC[C@@H]6[C@@H]5C[C@@H](O)[C@]5(C)[C@@H](C7=CC(=O)OC7)CC[C@]65O)C4)O[C@@H]3C)O[C@@H]2C)C[C@H](O)[C@@H]1O, C#CC(C)(O)CC(C)C (stereo not given), CCCCCCCCN1CCCC1=O, C[Si]1(C)O[Si](C)(C)O[Si](C)(C)O1, OCC(O)c1ccccc1 (stereo not given), CCCCCCCCCCCCCCN(CCO)CCO, Cc1cc(S(=O)(=O)O)ccc1N=Nc1c(O)ccc2ccccc12, CC(=O)Nc1ccc(C(=O)CCl)cc1, CCCCCC(=O)CC, O=C(O)COCC(=O)O, CCCC(O)C(O)CO (stereo not given), CC(O)C1CCCCC1 (stereo not given), CCCC(C)=O, COC(=O)c1ccc([N+](=O)[O-])cc1, OCCOCCN1CCN(C2=Nc3ccccc3Sc3ccccc32)CC1, CC(C)(C)CC(C)(C)c1ccc(OCCOCC[N+](C)(C)Cc2ccccc2)cc1, Oc1ccc2cc(SSc3ccc4cc(O)ccc4c3)ccc2c1, CC=Cc1ccc(OCC)c(O)c1
